# Key:
# Assay in all cases: DAPPL (digital affinity profiling via proximity ligation, sequencing); 10 mM Tris-HCl pH 7.5, 50 mM NaCl, 1 mM DTT, 4% glycerol, room temperature, 30 min; GST-TFs on glutathione beads, 16-mer random dsDNA library, 0.1% formaldehyde crosslink after washing; high values mean tight binding
# FLI1 = molecular target: T1, FLI1 (Homo sapiens, UniProt Q01543 1-452); conditions: protein: recombinant; tags: N-terminal GST; dsDNA, one strand shown
# T1 sequence: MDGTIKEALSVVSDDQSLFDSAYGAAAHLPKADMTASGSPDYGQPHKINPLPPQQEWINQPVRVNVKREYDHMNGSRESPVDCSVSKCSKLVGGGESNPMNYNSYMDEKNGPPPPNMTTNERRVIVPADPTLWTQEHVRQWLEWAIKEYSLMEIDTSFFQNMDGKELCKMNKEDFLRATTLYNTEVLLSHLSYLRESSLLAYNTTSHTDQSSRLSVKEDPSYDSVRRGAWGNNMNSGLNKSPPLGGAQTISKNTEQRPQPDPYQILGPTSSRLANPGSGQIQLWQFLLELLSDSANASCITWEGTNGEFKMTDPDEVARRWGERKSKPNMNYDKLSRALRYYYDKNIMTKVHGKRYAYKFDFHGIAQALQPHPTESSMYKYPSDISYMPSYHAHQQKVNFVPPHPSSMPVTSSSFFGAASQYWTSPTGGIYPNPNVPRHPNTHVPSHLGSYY
# How it was run: (§1)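 Each value of binding signal is a hexamer's read frequency for a factor divided by the same hexamer's frequency in the tag-only sample. Barcoded, bead-captured GST fusions of human transcription factors made in yeast were pooled with that sample and incubated with 200 nmole of a random double-stranded 16-mer DNA library in Tris/NaCl/DTT/glycerol buffer at room temperature for 30 min. Washing, 0.1% formaldehyde crosslinking, proximity ligation, PCR and Illumina NextSeq500 sequencing followed.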
# ELK1 = molecular target: T2, ELK1 (Homo sapiens, UniProt P19419 1-428); conditions: protein: recombinant; tags: N-terminal GST; dsDNA, one strand shown
# T2 sequence: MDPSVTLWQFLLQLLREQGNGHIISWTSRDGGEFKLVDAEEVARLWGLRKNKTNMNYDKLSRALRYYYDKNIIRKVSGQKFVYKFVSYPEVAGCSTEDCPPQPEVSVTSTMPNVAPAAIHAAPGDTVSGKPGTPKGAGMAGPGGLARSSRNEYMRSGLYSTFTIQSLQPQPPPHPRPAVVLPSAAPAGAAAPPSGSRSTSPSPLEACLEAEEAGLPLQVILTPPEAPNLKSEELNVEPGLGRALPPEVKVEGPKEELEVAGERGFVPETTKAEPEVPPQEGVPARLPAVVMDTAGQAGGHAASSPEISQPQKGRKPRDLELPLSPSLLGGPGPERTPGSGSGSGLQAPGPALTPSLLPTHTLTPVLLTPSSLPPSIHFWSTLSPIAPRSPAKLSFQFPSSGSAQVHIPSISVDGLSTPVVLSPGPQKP
# How it was run: as §1
# GABPA = molecular target: T3, GABPA (Homo sapiens, UniProt Q06546 1-454); conditions: protein: recombinant; tags: N-terminal GST; dsDNA, one strand shown
# T3 sequence: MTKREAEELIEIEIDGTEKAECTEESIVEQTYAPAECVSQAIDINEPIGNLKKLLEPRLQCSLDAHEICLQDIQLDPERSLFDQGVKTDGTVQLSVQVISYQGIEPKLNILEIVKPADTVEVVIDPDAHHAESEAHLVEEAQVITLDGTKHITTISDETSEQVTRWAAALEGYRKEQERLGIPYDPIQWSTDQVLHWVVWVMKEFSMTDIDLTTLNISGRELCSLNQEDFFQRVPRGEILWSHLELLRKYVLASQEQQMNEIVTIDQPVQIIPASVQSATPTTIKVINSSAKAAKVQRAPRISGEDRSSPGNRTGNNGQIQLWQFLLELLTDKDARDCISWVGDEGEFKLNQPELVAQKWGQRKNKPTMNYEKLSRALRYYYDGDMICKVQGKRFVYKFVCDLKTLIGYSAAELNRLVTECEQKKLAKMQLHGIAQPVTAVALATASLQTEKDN
# How it was run: as §1
# ERG = molecular target: T4, ERG (Homo sapiens, UniProt P11308 1-479); conditions: protein: recombinant; tags: N-terminal GST; dsDNA, one strand shown
# T4 sequence: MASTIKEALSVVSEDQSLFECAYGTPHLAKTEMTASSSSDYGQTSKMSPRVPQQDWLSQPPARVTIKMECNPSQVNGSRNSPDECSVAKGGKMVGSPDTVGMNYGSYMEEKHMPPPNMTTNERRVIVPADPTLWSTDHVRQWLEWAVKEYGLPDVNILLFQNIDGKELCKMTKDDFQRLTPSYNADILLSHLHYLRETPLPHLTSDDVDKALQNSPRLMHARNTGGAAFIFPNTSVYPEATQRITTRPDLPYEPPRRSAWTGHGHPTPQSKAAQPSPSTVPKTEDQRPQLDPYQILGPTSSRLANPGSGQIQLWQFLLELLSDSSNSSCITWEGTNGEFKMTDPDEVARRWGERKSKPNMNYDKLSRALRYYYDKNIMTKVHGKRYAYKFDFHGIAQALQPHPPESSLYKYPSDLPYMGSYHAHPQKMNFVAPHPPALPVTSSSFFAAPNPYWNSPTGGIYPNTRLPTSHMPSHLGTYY
# How it was run: as §1
# ELF1 = ELF1 (Homo sapiens, UniProt P32519 1-619); conditions: protein: recombinant; tags: N-terminal GST; dsDNA, one strand shown
# Chain of ELF1 (P32519 whole entry): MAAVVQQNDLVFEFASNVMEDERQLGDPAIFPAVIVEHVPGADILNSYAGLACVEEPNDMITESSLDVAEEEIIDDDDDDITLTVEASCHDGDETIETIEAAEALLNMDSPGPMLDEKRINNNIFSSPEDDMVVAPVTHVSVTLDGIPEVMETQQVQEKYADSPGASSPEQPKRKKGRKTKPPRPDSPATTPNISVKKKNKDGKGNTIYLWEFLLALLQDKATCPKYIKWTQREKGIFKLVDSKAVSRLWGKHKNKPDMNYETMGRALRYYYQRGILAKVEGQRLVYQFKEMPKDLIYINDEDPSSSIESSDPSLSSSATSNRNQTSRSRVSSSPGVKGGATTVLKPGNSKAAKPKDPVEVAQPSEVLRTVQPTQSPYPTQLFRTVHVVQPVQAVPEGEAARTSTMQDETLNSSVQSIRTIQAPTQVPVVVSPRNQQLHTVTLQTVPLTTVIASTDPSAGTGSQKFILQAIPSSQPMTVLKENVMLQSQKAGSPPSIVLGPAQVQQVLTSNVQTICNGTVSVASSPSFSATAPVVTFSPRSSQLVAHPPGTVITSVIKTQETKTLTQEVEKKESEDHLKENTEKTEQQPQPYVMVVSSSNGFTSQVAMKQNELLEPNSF
# How it was run: as §1
# EHF = molecular target: T5, EHF (Homo sapiens, UniProt Q9NZC4 1-300); conditions: protein: recombinant; tags: N-terminal GST; dsDNA, one strand shown
# T5 sequence: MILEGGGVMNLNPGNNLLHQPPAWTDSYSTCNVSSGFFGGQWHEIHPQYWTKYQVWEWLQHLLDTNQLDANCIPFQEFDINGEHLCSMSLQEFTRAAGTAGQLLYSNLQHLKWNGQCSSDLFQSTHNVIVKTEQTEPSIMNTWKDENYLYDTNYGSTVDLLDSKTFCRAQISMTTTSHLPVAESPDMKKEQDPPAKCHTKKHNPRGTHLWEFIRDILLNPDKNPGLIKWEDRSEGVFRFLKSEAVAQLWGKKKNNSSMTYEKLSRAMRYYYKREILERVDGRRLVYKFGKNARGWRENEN
# How it was run: as §1
# SPI1 = SPI1 (Homo sapiens, UniProt P17947 1-270); conditions: protein: recombinant; tags: N-terminal GST; dsDNA, one strand shown
# How it was run: as §1
# SPIB = SPIB (Homo sapiens, UniProt Q01892 1-262); conditions: protein: recombinant; tags: N-terminal GST; dsDNA, one strand shown
# Chain of SPIB (Q01892 whole entry): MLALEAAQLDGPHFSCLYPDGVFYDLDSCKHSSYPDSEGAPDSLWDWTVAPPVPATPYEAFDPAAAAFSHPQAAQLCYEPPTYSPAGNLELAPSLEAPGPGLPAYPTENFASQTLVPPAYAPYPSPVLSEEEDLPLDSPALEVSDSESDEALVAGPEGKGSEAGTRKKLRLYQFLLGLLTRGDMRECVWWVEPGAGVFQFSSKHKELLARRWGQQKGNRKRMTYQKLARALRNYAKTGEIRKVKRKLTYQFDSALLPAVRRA
# How it was run: as §1
# ELK3 = molecular target: T6, ELK3 (Homo sapiens, UniProt P41970 1-407); conditions: protein: recombinant; tags: N-terminal GST; dsDNA, one strand shown
# T6 sequence: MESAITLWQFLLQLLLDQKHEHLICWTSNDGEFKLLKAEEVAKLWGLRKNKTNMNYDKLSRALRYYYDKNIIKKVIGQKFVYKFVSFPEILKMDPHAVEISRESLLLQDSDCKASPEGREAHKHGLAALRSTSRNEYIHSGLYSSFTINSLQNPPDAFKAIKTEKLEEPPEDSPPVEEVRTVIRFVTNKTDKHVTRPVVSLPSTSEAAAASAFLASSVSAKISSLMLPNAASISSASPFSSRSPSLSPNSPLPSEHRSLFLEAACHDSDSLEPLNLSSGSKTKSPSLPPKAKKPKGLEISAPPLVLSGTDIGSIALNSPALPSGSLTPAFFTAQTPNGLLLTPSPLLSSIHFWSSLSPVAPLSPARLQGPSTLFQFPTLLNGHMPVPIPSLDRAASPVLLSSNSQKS
# How it was run: as §1
# FEV = molecular target: T7, FEV (Homo sapiens, UniProt Q99581 1-238); conditions: protein: recombinant; tags: N-terminal GST; dsDNA, one strand shown
# T7 sequence: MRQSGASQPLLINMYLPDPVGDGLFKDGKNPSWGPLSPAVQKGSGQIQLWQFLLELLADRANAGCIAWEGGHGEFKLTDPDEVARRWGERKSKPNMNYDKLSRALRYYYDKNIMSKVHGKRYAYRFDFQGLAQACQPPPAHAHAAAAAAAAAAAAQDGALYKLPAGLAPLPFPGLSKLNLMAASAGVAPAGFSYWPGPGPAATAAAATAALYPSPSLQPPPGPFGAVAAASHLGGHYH
# How it was run: as §1
# ETV5 = ETV5 (Homo sapiens, UniProt P41161 1-510); conditions: protein: recombinant; tags: N-terminal GST; dsDNA, one strand shown
# Chain of ETV5 (P41161 whole entry): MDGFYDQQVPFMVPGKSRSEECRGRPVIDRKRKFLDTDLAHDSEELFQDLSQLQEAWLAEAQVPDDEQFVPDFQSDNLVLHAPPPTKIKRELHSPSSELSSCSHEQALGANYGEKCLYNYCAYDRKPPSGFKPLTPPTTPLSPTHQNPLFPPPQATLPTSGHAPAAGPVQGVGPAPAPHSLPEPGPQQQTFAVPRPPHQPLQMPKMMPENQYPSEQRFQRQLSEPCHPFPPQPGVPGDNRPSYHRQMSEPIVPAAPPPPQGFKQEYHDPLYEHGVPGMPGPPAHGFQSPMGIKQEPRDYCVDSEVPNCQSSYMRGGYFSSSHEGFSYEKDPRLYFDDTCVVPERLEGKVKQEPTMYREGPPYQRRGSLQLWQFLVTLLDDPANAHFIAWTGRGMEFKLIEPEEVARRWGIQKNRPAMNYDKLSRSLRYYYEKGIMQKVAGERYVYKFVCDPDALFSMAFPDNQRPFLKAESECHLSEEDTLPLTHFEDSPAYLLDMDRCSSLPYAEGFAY
# How it was run: as §1
# HSF1 = HSF1 (Homo sapiens, UniProt Q00613 1-529); conditions: protein: recombinant; tags: N-terminal GST; chain copies: 3; dsDNA, one strand shown
# Chain of HSF1 (Q00613 whole entry): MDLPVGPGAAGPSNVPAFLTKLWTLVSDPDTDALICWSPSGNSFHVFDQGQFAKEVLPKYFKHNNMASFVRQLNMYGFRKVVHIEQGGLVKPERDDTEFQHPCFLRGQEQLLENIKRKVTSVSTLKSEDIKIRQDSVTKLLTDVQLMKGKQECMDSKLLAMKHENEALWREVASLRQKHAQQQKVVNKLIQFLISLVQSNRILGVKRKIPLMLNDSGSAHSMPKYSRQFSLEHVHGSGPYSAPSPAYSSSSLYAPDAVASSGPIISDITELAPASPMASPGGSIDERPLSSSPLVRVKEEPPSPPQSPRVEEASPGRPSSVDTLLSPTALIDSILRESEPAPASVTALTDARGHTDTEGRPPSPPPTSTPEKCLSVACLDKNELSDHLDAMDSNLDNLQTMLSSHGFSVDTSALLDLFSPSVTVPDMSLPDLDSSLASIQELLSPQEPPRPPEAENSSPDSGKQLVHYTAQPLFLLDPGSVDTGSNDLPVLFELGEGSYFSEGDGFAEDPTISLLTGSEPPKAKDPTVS
# How it was run: as §1
# SPIC = molecular target: T8, SPIC (Homo sapiens, UniProt Q8N5J4 1-248); conditions: protein: recombinant; tags: N-terminal GST; dsDNA, one strand shown
# T8 sequence: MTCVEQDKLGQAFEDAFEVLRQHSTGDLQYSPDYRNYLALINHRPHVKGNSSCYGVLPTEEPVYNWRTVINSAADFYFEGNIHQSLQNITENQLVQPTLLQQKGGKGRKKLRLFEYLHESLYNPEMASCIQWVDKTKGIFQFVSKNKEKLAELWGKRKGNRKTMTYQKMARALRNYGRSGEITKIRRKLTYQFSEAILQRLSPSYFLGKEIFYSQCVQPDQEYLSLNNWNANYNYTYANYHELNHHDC
# How it was run: as §1
# ELF4 = ELF4 (Homo sapiens, UniProt Q99607 1-663); conditions: protein: recombinant; tags: N-terminal GST; dsDNA, one strand shown
# Chain of ELF4 (Q99607 whole entry): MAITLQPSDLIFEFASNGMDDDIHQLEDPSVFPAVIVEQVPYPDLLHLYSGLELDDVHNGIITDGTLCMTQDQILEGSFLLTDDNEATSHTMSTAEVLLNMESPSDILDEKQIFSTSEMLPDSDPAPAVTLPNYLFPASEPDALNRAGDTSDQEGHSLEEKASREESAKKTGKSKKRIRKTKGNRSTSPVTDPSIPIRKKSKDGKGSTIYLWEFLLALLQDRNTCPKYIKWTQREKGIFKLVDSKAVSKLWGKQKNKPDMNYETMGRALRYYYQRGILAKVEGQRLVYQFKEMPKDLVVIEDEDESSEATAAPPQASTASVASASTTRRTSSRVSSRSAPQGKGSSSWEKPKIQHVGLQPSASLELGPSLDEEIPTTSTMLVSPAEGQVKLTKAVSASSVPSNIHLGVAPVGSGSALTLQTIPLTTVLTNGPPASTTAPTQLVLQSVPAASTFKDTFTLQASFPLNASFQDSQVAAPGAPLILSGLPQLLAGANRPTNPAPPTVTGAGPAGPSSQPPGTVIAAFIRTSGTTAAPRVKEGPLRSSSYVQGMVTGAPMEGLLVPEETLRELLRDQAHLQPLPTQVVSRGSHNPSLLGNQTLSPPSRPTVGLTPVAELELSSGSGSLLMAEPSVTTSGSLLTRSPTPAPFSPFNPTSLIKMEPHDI
# How it was run: as §1
# ELK4 = molecular target: T9, ELK4 (Homo sapiens, UniProt P28324-2 1-405); conditions: protein: recombinant; tags: N-terminal GST; dsDNA, one strand shown
# T9 sequence: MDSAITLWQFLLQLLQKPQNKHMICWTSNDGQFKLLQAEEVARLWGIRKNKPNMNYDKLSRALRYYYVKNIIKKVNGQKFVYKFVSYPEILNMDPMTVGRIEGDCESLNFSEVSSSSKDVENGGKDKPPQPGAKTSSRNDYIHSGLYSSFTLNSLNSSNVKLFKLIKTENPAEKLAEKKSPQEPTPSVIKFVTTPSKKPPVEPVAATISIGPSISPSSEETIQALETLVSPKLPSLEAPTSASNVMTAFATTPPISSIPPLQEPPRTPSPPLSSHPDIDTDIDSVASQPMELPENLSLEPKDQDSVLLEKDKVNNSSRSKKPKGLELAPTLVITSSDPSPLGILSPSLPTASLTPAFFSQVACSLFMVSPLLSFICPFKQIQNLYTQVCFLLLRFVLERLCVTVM
# How it was run: as §1
# ETV2 = molecular target: T10, ETV2 (Homo sapiens, UniProt O00321 1-342); conditions: protein: recombinant; tags: N-terminal GST; dsDNA, one strand shown
# T10 sequence: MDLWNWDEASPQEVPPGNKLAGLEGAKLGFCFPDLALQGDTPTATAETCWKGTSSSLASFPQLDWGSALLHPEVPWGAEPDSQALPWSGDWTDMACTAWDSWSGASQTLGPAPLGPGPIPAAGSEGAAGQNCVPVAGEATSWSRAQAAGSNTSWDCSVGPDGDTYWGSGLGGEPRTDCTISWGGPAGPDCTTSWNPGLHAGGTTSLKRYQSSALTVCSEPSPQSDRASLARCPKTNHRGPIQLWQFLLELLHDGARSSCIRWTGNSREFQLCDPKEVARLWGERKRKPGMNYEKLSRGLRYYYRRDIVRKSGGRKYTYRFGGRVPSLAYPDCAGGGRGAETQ
# How it was run: as §1
# ELF3 = molecular target: T11, ELF3 (Homo sapiens, UniProt P78545 1-371); conditions: protein: recombinant; tags: N-terminal GST; dsDNA, one strand shown
# T11 sequence: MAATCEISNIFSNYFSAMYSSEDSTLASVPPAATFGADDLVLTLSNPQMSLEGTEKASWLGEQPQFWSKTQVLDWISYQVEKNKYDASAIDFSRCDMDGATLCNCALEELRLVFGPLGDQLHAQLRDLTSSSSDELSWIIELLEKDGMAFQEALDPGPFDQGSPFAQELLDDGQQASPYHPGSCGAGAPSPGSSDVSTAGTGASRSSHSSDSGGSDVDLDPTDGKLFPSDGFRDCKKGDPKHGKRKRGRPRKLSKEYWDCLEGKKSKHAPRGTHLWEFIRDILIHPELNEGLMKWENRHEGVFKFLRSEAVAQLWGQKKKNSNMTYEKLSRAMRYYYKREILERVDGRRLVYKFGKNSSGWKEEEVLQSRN
# How it was run: as §1
# CRX = CRX (Homo sapiens, UniProt O43186 1-299); conditions: protein: recombinant; tags: N-terminal GST; dsDNA, one strand shown
# Chain of CRX (O43186 whole entry): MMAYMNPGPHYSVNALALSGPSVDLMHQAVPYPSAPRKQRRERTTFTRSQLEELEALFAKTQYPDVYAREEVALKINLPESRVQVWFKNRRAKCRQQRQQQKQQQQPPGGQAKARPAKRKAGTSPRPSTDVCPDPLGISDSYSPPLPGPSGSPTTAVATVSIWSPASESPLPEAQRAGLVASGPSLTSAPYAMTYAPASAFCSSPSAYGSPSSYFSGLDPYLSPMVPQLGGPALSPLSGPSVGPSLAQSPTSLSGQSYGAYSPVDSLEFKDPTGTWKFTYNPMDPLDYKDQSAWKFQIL
# How it was run: as §1
# ETV1 = ETV1 (Homo sapiens, UniProt P50549 1-477); conditions: protein: recombinant; tags: N-terminal GST; dsDNA, one strand shown
# Chain of ETV1 (P50549 whole entry): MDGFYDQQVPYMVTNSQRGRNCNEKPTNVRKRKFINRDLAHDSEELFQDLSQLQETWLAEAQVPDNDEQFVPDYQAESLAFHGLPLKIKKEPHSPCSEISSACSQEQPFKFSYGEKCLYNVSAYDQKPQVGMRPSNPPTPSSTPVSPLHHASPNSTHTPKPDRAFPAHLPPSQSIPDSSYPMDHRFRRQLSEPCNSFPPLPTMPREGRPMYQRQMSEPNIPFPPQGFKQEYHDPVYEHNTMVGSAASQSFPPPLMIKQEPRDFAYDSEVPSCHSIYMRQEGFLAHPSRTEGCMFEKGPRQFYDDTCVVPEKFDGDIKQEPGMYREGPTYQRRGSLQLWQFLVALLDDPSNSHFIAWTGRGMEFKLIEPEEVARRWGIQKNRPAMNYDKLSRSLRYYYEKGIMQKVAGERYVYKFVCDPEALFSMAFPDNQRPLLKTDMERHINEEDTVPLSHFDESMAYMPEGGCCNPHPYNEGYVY
# How it was run: as §1
sequence,measurement,setting,value
ATCTTT,binding signal,FLI1,"1.26 fold enrichment (6-mer frequency, TF over GST control)"
same,binding signal,ELK1,"1.24 fold enrichment (6-mer frequency, TF over GST control)"
same,binding signal,GABPA,"1.22 fold enrichment (6-mer frequency, TF over GST control)"
same,binding signal,ERG,"1.21 fold enrichment (6-mer frequency, TF over GST control)"
same,binding signal,ELF1,"1.19 fold enrichment (6-mer frequency, TF over GST control)"
same,binding signal,EHF,"1.27 fold enrichment (6-mer frequency, TF over GST control)"
same,binding signal,SPI1,"1.21 fold enrichment (6-mer frequency, TF over GST control)"
same,binding signal,SPIB,"1.23 fold enrichment (6-mer frequency, TF over GST control)"
same,binding signal,ELK3,"1.22 fold enrichment (6-mer frequency, TF over GST control)"
same,binding signal,FEV,"1.19 fold enrichment (6-mer frequency, TF over GST control)"
same,binding signal,ETV5,"1.16 fold enrichment (6-mer frequency, TF over GST control)"
same,binding signal,HSF1,"1.58 fold enrichment (6-mer frequency, TF over GST control)"
same,binding signal,SPIC,"1.35 fold enrichment (6-mer frequency, TF over GST control)"
same,binding signal,ELF4,"1.22 fold enrichment (6-mer frequency, TF over GST control)"
same,binding signal,ELK4,"1.29 fold enrichment (6-mer frequency, TF over GST control)"
same,binding signal,ETV2,"1.15 fold enrichment (6-mer frequency, TF over GST control)"
same,binding signal,ELF3,"1.17 fold enrichment (6-mer frequency, TF over GST control)"
same,binding signal,CRX,"1.76 fold enrichment (6-mer frequency, TF over GST control)"
same,binding signal,ETV1,"1.24 fold enrichment (6-mer frequency, TF over GST control)"
